hcDAF12 agonist: activators of H. contortus DAF-12 nuclear receptor; 370,000 compounds, 1.4% hits; activation, % at 6.8 µM; HEK293 hcDAF-12 lit1-tk-luc reporter, luminescence; 0% DMSO, 100% Δ7-dafachronic acid;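 active = activation above the mean of all tested compounds plus 3 SD, cut at about 5.5% in these data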;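 note: 100% = response to 3 µM Δ7-dafachronic acid high control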
DAX1 inh-1: inhibits human nuclear receptor DAX1 | 340,000 compounds, 0.99% hits | P51843 | inhibition, % at 6.75 µM | HEK293 Gal4-DAX1 luciferase reporter, luminescence;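 active = inhibition above the mean over all tested compounds plus 3 SD, cut at about 4.2% in these data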;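 note: 0% = DAX1-transfected cells with DMSO and 100% = empty-vector control cells with DMSO; inhibition shows as a rise in luminescence from relieved DAX1 repression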
DAX1 inh-2: DAX1 (NR0B1) inhibition, primary screen; HEK293T StAR-luciferase reporter, SF-1/DAX-1 repression relief; inhibition, % at 6.8 µM; 370,000 compounds, 1.1% hits;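 active = inhibition above the mean over all tested compounds plus 3 SD, cut at about 3.6% in these data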;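 note: 0% = DAX-1 cells with DMSO and 100% = cells lacking DAX-1 with DMSO; higher inhibition means more luminescence from relief of DAX-1 repression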
hgDAF12 agonist: hgDAF-12 agonism, primary luciferase screen | AID 687014 | HEK293 GAL4-hgDAF12 UAS-luciferase reporter, agonist luminescence; normalized to butyrate control | activation, % at 6.8 µM | 370,000 compounds, 1.8% hits;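 active = activation above a cutoff set at the mean of all screened compounds plus 3 SD, cut at about 10% in these data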;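 note: 0% = DMSO wells and 100% = sodium butyrate wells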
AHR act: human AHR activation; P35869; AHR-responsive luciferase reporter cells, luminescence; activation, % at 5 µM; 320,000 compounds, 2.5% hits; AID 2796; in the data active = activation above about 47%;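 note: 0% = vehicle wells and 100% = reference agonist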
Target sequence (P35869 whole entry, looked up): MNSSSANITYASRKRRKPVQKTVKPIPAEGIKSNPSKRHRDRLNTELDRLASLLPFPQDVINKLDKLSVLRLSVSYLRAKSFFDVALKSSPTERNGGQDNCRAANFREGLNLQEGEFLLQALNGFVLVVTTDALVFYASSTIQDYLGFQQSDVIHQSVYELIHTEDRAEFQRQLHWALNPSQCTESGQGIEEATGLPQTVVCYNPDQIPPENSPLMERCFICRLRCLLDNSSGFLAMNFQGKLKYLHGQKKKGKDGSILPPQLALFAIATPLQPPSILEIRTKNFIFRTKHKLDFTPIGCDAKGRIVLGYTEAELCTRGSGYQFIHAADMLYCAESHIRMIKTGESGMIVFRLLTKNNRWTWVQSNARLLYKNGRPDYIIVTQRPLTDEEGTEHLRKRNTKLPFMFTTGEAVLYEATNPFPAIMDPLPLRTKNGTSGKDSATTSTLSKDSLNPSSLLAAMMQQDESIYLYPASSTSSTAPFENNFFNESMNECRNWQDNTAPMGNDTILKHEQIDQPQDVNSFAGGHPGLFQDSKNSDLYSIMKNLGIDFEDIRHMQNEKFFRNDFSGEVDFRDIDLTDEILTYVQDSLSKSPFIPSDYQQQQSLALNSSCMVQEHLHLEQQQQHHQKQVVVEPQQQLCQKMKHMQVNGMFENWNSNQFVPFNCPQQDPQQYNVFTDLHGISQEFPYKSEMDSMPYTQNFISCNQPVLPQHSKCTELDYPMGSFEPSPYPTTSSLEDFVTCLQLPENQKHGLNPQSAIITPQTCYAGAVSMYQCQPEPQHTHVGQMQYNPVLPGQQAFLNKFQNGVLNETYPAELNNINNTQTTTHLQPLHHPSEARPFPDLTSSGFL
ssDAF-12 act: activates DAF-12 receptor from parasite S. stercoralis | HEK293 ssDAF-12/GRIP1 lit1-tk-luc reporter, luminescence; % of 3 µM dafachronic acid response | activation, % at 6.8 µM | 370,000 compounds, 1% hits | AID 652126;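 active = activation above the mean over all tested compounds plus 3 SD, cut at about 0.9% in these data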;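 note: 0% = DMSO-only wells and 100% = 3 µM delta7-dafachronic acid wells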
LXRb hcDAF ctr: LXR-beta agonism as hcDAF-12 counter-screen | activation, % at 6.8 µM | 3,400 tested, under 10 active | shares compounds with hcDAF12 agonist | HEK293 Gal4-LXR tk-luc reporter, luminescence, 24 h; normalized: DMSO 0%, positive control 100%;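 active = mean percent activation of the reporter above a cutoff set as the average over tested compounds plus their standard deviation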
hcDAF12 conf: hcDAF-12 agonism, confirmation assay | shares compounds with hcDAF12 agonist | HEK293 hcDAF-12 lit1-tk-luc reporter, luminescence; % of Δ7-dafachronic acid response | activation, % at 6.8 µM | 3,400 compounds, 61% hits | AID 743032;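 active = mean activation across triplicate tests above the threshold derived from the earlier primary screen, cut at about 5.5% in these data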;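 note: 0% = DMSO only wells and 100% = 3 µM Δ7-dafachronic acid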
hgDAF12 ag: confirmation of H. glycines DAF-12 agonists; shares compounds with hgDAF12 agonist; 3,300 compounds, 80% hits; activation, % at 6.8 µM; HEK293 GAL4-hgDAF12 luciferase reporter, agonist mode; percent of butyrate response;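 active = mean activation over triplicate wells above the hit cutoff derived from the earlier primary screen, cut at about 11% in these data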;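 note: 0% = DMSO low control and 100% = 2 mM sodium butyrate high control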
LXR ag 2: activates human LXR-beta, counter-screen for DAF-12 agonists. HEK293 Gal4-LXR luciferase reporter, 24 h. activation, % at 6.8 µM. 3,300 tested, under 10 active. AID 743051. shares compounds with hgDAF12 agonist;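 active = mean activation of the triplicate above a set limit carried over from the primary screen, none filed active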
An asterisk follows results filed as active. Rows were chosen to be rich in hits. Some 5.7% of all compounds tested hit in one or more screens of this group.

For Cc1cc(NC(=O)COC(=O)C2CCN(S(=O)(=O)c3ccccc3)CC2)c([N+](=O)[O-])cc1C the results were hcDAF12 agonist 3.4, DAX1 inh-1 -0.4, DAX1 inh-2 -0.2, hgDAF12 agonist 3.5, AHR act 5.5 and ssDAF-12 act -0.3.
`Cc1csc(NC(=O)c2cc(-c3ccncc3)nc3ccccc23)n1` gave hcDAF12 agonist -0.4, DAX1 inh-1 -0.9, DAX1 inh-2 -0.7, hgDAF12 agonist 0.3, AHR act 27.6 and ssDAF-12 act -0.4.
For CCc1cc(C(=O)N2CCN(C(=O)c3ccco3)CC2)sc1C the results were hcDAF12 agonist -1.7, DAX1 inh-1 0.7, DAX1 inh-2 1.3, hgDAF12 agonist -2.0, AHR act -1.8 and ssDAF-12 act -0.5.
Screening O=C(OCC(=O)N1CCc2ccccc21)c1ccccc1F returned hcDAF12 agonist 3.8, DAX1 inh-1 0.2, DAX1 inh-2 1.7, hgDAF12 agonist 1.9, AHR act 3.8 and ssDAF-12 act 0.1.
`CSc1cc(-c2ccco2)oc1C(=O)c1ccco1` gave hcDAF12 agonist -2.1, DAX1 inh-1 0.2, DAX1 inh-2 -0.4, hgDAF12 agonist -0.1, AHR act 1.6 and ssDAF-12 act -1.2.
Screening O=C(Nc1nc2ccccc2n1CCN1CCCC1)c1ccc(Cl)cc1 returned hcDAF12 agonist 7.3*, DAX1 inh-1 1.5, DAX1 inh-2 0.6, hgDAF12 agonist 17.9*, AHR act 53.5*, ssDAF-12 act -0.3, LXRb hcDAF ctr 0.6, hcDAF12 conf 9.5*, hgDAF12 ag 16.2* and LXR ag 2 0.4.
For CN[C@H]1C[C@H]2c3[nH]c4ccccc4c3CCN2C(=O)[C@H]1[C@H](C)O the results were hcDAF12 agonist 8.1*, DAX1 inh-1 -0.1, DAX1 inh-2 1.9, hgDAF12 agonist 3.8, ssDAF-12 act 0.1, LXRb hcDAF ctr 0.0 and hcDAF12 conf 2.6.
CC(C)c1ccc(OCc2nc(-c3ccccn3)no2)c(Br)c1 was read as hcDAF12 agonist 7.6*, DAX1 inh-1 0.5, DAX1 inh-2 4.1*, hgDAF12 agonist 14.8*, AHR act 0.4, ssDAF-12 act 0.9*, LXRb hcDAF ctr 1.4, hcDAF12 conf 7.0*, hgDAF12 ag 15.7* and LXR ag 2 0.7.
`CC(NC(=O)COC(=O)C1CSC2(C)CCC(=O)N12)C12CC3CC(CC(C3)C1)C2` (stereo not drawn) gave hcDAF12 agonist -0.7, DAX1 inh-1 0.5, DAX1 inh-2 -0.1, hgDAF12 agonist -3.1, AHR act 3.0 and ssDAF-12 act -2.0.
`CC(C)(C)c1ccccc1NC(=O)N1CCNC(=O)C1CC(=O)Nc1ccc(F)cc1` (stereo not drawn) gave hcDAF12 agonist -0.9, DAX1 inh-1 2.6, DAX1 inh-2 2.9, hgDAF12 agonist -1.2, AHR act -1.1 and ssDAF-12 act -0.7.
Cc1cc(-c2csc(Nc3ccccn3)n2)ccc1F was read as hcDAF12 agonist 14.8*, DAX1 inh-1 4.2, DAX1 inh-2 1.9, hgDAF12 agonist 17.1*, AHR act 65.5*, ssDAF-12 act 1.7*, LXRb hcDAF ctr 1.8, hcDAF12 conf 12.4*, hgDAF12 ag 19.0* and LXR ag 2 1.1.
`CN(C)c1ccc(/C=C/c2nnnn2-c2ccccc2)cc1` gave hcDAF12 agonist 11.0*, DAX1 inh-1 3.9, DAX1 inh-2 3.0, hgDAF12 agonist 16.9*, AHR act 8.5, ssDAF-12 act 0.2, LXRb hcDAF ctr 1.1, hcDAF12 conf 6.1*, hgDAF12 ag 21.6* and LXR ag 2 0.9.
Cc1ccc(S(=O)(=O)c2cn(C)c3cc(N4CCN(C)CC4)c(F)cc3c2=O)c(C)c1 was read as hcDAF12 agonist -2.6, DAX1 inh-1 0.1, DAX1 inh-2 0.2, hgDAF12 agonist -1.6, AHR act 1.7 and ssDAF-12 act -0.7.
`CN1CCN(/N=C/c2ccc(-c3ccccc3)cc2)CC1` gave hcDAF12 agonist 2.5, DAX1 inh-1 0.1, DAX1 inh-2 1.0, hgDAF12 agonist 14.4*, AHR act -5.7, ssDAF-12 act -0.2, hgDAF12 ag 12.5* and LXR ag 2 0.6.
CN1CCN(C(=O)c2ccccc2NC(=O)c2sc3ccccc3c2Cl)CC1 was read as hcDAF12 agonist -0.2, DAX1 inh-1 1.5, DAX1 inh-2 -0.2, hgDAF12 agonist -0.7, AHR act 7.8 and ssDAF-12 act -0.9.
Screening Cc1ccc(-c2csc(Nc3ccccn3)n2)cc1 returned hcDAF12 agonist 8.2*, DAX1 inh-1 -2.7, DAX1 inh-2 1.5, hgDAF12 agonist 16.4*, AHR act 42.7, ssDAF-12 act 2.2*, LXRb hcDAF ctr 2.0, hcDAF12 conf 9.9*, hgDAF12 ag 18.7* and LXR ag 2 1.1.
COc1ccc(NC(=O)n2ncc3c(C)cccc32)cc1 was read as hcDAF12 agonist 11.5*, DAX1 inh-1 3.6, DAX1 inh-2 2.8, hgDAF12 agonist 14.1*, AHR act -7.6, ssDAF-12 act 0.4, LXRb hcDAF ctr 1.5, hcDAF12 conf 10.6*, hgDAF12 ag 20.9* and LXR ag 2 0.9.
Cc1c(/C=C/C(=O)c2ccc(C(C)C)cc2)cnn1C was read as hcDAF12 agonist -2.1, DAX1 inh-1 -0.3, DAX1 inh-2 -0.8, hgDAF12 agonist 2.5, AHR act -3.1 and ssDAF-12 act -2.0.
For Cc1nccc(-c2cccc(NC(=O)c3ccccc3Cl)c2)n1 the results were hcDAF12 agonist 0.2, DAX1 inh-1 0.1, DAX1 inh-2 0.5, hgDAF12 agonist -1.6, AHR act 6.9 and ssDAF-12 act -1.5.
Nc1cc(-c2nc3ncccc3o2)ccc1Cl was read as hcDAF12 agonist 12.0*, DAX1 inh-1 2.3, DAX1 inh-2 2.5, hgDAF12 agonist 14.3*, AHR act 59.0*, ssDAF-12 act 1.4*, LXRb hcDAF ctr 0.9, hcDAF12 conf 8.3*, hgDAF12 ag 10.1 and LXR ag 2 0.4.
Screening O=C(Nc1ccon1)c1ccc(OC2CCCC2)cc1 returned hcDAF12 agonist 7.2*, DAX1 inh-1 0.1, DAX1 inh-2 4.5*, hgDAF12 agonist 14.4*, AHR act 5.5, ssDAF-12 act 0.4, LXRb hcDAF ctr 1.1, hcDAF12 conf 4.6, hgDAF12 ag 14.4* and LXR ag 2 0.7.

Assay outcomes from PubChem.
